According to PubChem BioAssay (NCI):
Where “and” joins values, the source holds several entries; their conditions need not be identical. Equal values may be shown once. The panel holds about 83,000 compounds, 20% with a hit somewhere; the sample as a whole holds those more often.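 How to read the values: 0–100, growth inhibition (40 = 60% inhibited); 0, no net growth; -100 to 0, cell death (-40 = 40% of starting cells died; -100 = all dead).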 Calls of active or inactive are those of the source. How the source made its calls: active means growth percent below 10; inactive means the rest.

How the values were obtained:
Test in all cases: NCI-60 one-dose screen, 48 h (100 = growth as untreated, 0 = no growth, -100 = all killed)
[1] = tested on: SR leukemia; details: 10 µM unless noted
[2] = tested on: RPMI-8226 leukemia; details: 10 µM unless noted
[3] = tested on: OVCAR-8 ovarian; details: 10 µM unless noted
[4] = tested on: OVCAR-5 ovarian; details: 10 µM unless noted
[5] = tested on: OVCAR-4 ovarian; details: 10 µM unless noted
[6] = tested on: SK-OV-3 ovarian; details: 10 µM unless noted
[7] = tested on: IGROV1 ovarian; details: 10 µM unless noted
[8] = tested on: HS 578T breast; details: 10 µM unless noted
[9] = tested on: NCI/ADR-RES ovarian; details: 10 µM unless noted
[10] = tested on: T-47D breast; details: 10 µM unless noted
[11] = tested on: BT-549 breast; details: 10 µM unless noted
[12] = tested on: MDA-MB-435 melanoma; details: 10 µM unless noted
[13] = tested on: SW-620 colon; details: 10 µM unless noted
[14] = tested on: MCF7 breast; details: 10 µM
[15] = tested on: HCT-116 colon; details: 10 µM unless noted
[16] = tested on: HCC-2998 colon; details: 10 µM unless noted
[17] = tested on: KM12 colon; details: 10 µM unless noted
[18] = tested on: OVCAR-3 ovarian; details: 10 µM unless noted

SMILES	growth [1]	growth [2]	growth [3]	growth [4]	growth [5]	growth [6]	growth [7]	growth [8]	growth [9]	growth [10]	growth [11]	growth [12]	growth [13]	growth [14]	growth [15]	growth [16]	growth [17]	growth [18]
NC1=CC(=O)c2ccccc2C1=O	81.3% (inactive)	81.7% (inactive)	85.3% (inactive)	110% (inactive)	87.7% (inactive)	92.3% (inactive)	90.8% (inactive)	71.6% (inactive)	88.6% (inactive)	98% (inactive)	92.1% (inactive)	8.66% (active)	107% (inactive)	54.5% (inactive)	80.8% (inactive)	90.4% (inactive)	79.3% (inactive)	–
O=C(/C=C/c1cccc(Cl)c1)c1ccccc1	7.8% (active) and 11.7% (inactive)	-30.6% (active) and 0.877% (active)	88.2% (inactive) and 79.9% (inactive)	97.9% (inactive) and 95.6% (inactive)	97.8% (inactive) and 92.9% (inactive)	109% (inactive) and 98.5% (inactive)	93.7% (inactive) and 71.8% (inactive)	–	105% (inactive) and 88.8% (inactive)	96.8% (inactive) and 88.3% (inactive)	98.4% (inactive) and 85.2% (inactive)	–	52.8% (inactive) and 39.4% (inactive)	31.4% (inactive) and 15.7% (inactive)	12.3% (inactive) and -17.1% (active)	92.5% (inactive)	63.2% (inactive) and 30.8% (inactive)	84.9% (inactive) and 80.5% (inactive)
Oc1c(Br)c(Br)c(O)c(Br)c1Br	63.2% (inactive)	104% (inactive)	102% (inactive)	129% (inactive)	68.7% (inactive)	156% (inactive)	115% (inactive)	144% (inactive)	102% (inactive)	25.2% (inactive)	95.3% (inactive)	106% (inactive)	8.91% (active)	67% (inactive)	96.2% (inactive)	128% (inactive)	110% (inactive)	–
O=C(/C=C\c1ccccc1)N1c2ccccc2CC1c1c[nH]c2ccccc12 (stereo unspecified)	73.5% (inactive)	55.9% (inactive)	81% (inactive)	76.8% (inactive)	62% (inactive)	60.5% (inactive)	47.3% (inactive)	–	73.6% (inactive)	23.4% (inactive)	88.6% (inactive)	83.8% (inactive)	78.2% (inactive)	66.2% (inactive)	–	85.6% (inactive)	64.4% (inactive)	75% (inactive)
Cc1ccc(NS(=O)(=O)c2ccc(C)cc2)cc1	91.7% (inactive) and 97.8% (inactive)	83.1% (inactive) and 95.2% (inactive)	97.5% (inactive) and 92.7% (inactive)	111% (inactive) and 105% (inactive)	93.7% (inactive) and 106% (inactive)	109% (inactive) and 101% (inactive)	111% (inactive) and 107% (inactive)	98.9% (inactive) and 111% (inactive)	104% (inactive) and 99.7% (inactive)	94.1% (inactive) and 83.7% (inactive)	117% (inactive) and 105% (inactive)	108% (inactive) and 109% (inactive)	104% (inactive) and 107% (inactive)	88% (inactive) and 91.2% (inactive)	102% (inactive) and 98.1% (inactive)	97.7% (inactive) and 97.8% (inactive)	91.2% (inactive) and 89.2% (inactive)	–
CC(=O)ON=C1C=CC(=C(C#N)c2ccccc2)C=C1	17.4% (inactive)	18.7% (inactive)	2.27% (active)	123% (inactive)	60.6% (inactive)	55.7% (inactive)	2.9% (active)	15.5% (inactive)	-10.8% (active)	42.3% (inactive)	50.7% (inactive)	-2.19% (active)	6.41% (active)	15.5% (inactive)	-13.1% (active)	88.3% (inactive)	-48.2% (active)	–
COc1ccc2nc3cc(Cl)ccc3c(NCCNc3c4ccc(Cl)cc4nc4ccc(OC)cc34)c2c1	-29.8% (active)	-34.5% (active)	-65.4% (active)	-90.1% (active)	-43.6% (active)	-95.6% (active)	-78.9% (active)	-34.9% (active)	-53.5% (active)	-64.4% (active)	-76.6% (active)	-78.9% (active)	-50.4% (active)	-70% (active)	-83.3% (active)	-82.2% (active)	-71.8% (active)	–
O=C(O)c1ccc2c3c(ncnc13)-c1ccccc1C2=O	98.4% (inactive)	87.1% (inactive)	79.9% (inactive)	116% (inactive)	91.7% (inactive)	98% (inactive)	83.4% (inactive)	5.48% (active)	76.9% (inactive)	101% (inactive)	33.8% (inactive)	-60% (active)	87.7% (inactive)	50.9% (inactive)	91.2% (inactive)	-58.5% (active)	–	–
COC(=O)c1nc(=S)[nH]c(C(=O)OC)c1C(=O)c1ccc2ccccc2c1	93.5% (inactive)	103% (inactive)	107% (inactive)	101% (inactive)	96.9% (inactive)	101% (inactive)	98.5% (inactive)	–	106% (inactive)	86.5% (inactive)	131% (inactive)	–	101% (inactive)	94.4% (inactive)	107% (inactive)	113% (inactive)	107% (inactive)	109% (inactive)
COc1ccccc1/C=C\C(=O)c1ccccc1	15.3% (inactive)	-13.3% (active)	75.8% (inactive)	84% (inactive)	81.2% (inactive)	94.5% (inactive)	64.4% (inactive)	–	14.2% (inactive)	81.9% (inactive)	83.2% (inactive)	46.4% (inactive)	2.63% (active)	5.24% (active)	–	97% (inactive)	–	110% (inactive)
C=C(Cl)C(=NC(C)(C)C)Nc1ccccc1C	1.56% (active)	75.1% (inactive)	89.2% (inactive)	114% (inactive)	91.7% (inactive)	105% (inactive)	119% (inactive)	–	107% (inactive)	64% (inactive)	102% (inactive)	–	72.5% (inactive)	66.6% (inactive)	66.5% (inactive)	113% (inactive)	80.9% (inactive)	65.9% (inactive)
O=C1c2cccnc2-c2nccc3c2c1nc1cc(Br)ccc13	-38.2% (active) and 17.6% (inactive)	-49.7% (active) and -22.2% (active)	-41.9% (active)	32.3% (inactive) and -53% (active)	-54.2% (active) and -85.3% (active)	-10.1% (active) and -96% (active)	-77.6% (active) and -77.5% (active)	-74% (active) and -32.9% (active)	-50.7% (active) and -38.1% (active)	-34.3% (active) and -63.8% (active)	-73.9% (active) and -67.8% (active)	-68.4% (active) and -94.5% (active)	-63.4% (active) and -74.8% (active)	-41.9% (active) and -57.8% (active)	-81.5% (active) and -68.7% (active)	-100% (active) and -82.7% (active)	-96.7% (active) and -76.7% (active)	–
N#Cc1ccc([N+](=O)[O-])o1	104% (inactive)	107% (inactive)	89.9% (inactive)	107% (inactive)	107% (inactive)	96.4% (inactive)	109% (inactive)	–	114% (inactive)	85.1% (inactive)	101% (inactive)	108% (inactive)	106% (inactive)	101% (inactive)	–	117% (inactive)	102% (inactive)	118% (inactive)
Nc1nc(N)c2nc(CNc3ccc(C(=O)NC(CCC(=O)O)C(=O)O)cc3)cnc2n1 (stereo unspecified)	15.1% (inactive) and 40.2% (inactive)	60.7% (inactive) and 55% (inactive)	31.7% (inactive) and 34.9% (inactive)	31.9% (inactive)	58.8% (inactive) and 49.1% (inactive)	53.9% (inactive) and 44.2% (inactive)	36.9% (inactive) and 34.9% (inactive)	90.5% (inactive)	25.8% (inactive) and 20.3% (inactive)	58% (inactive) and 55.5% (inactive)	45.3% (inactive) and 45.4% (inactive)	35.8% (inactive) and 24.4% (inactive)	27.6% (inactive) and 55.3% (inactive)	18% (inactive) and 16.3% (inactive)	21.2% (inactive) and 10.3% (inactive)	16.6% (inactive) and 3.42% (active)	38.7% (inactive) and 30.8% (inactive)	–
c1ccc2c(c1)Nc1cc3ccccc3cc1N2	29.2% (inactive)	18.8% (inactive)	29.5% (inactive)	69.7% (inactive)	32.6% (inactive)	63.6% (inactive)	50.6% (inactive)	53.4% (inactive)	30.5% (inactive)	24.9% (inactive)	33% (inactive)	-16.7% (active)	18.8% (inactive)	2.88% (active)	–	36.8% (inactive)	–	–
CC(C)(C)c1ccc(O)c(C2CCCCC2)c1	84.9% (inactive)	83% (inactive)	96.3% (inactive)	101% (inactive)	101% (inactive)	109% (inactive)	137% (inactive)	–	117% (inactive)	108% (inactive)	127% (inactive)	117% (inactive)	99.6% (inactive)	101% (inactive)	–	111% (inactive)	91.1% (inactive)	110% (inactive)
